Laboratory results: the supplement of paper PMC9337992
± gives the standard deviation of the averaged measurements.

tested on: MDAMB231; test: cell proliferation (confluence) relative to DMSO control; higher = less growth inhibition; conditions: 5 uM; 6 d
Procedure: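 Epigenetic chemical probe screen: 15 TNBC cell lines, 500 cells per well in 384-well plates, treated with 5 uM of each of 36 SGC probes for 6 d. Confluency was imaged by IncuCyte ZOOM and normalised to DMSO control wells. Four replicate wells per compound.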

SMILES	cell proliferation [%]
O=C(O)CNC(=O)c1c(O)c2ccccc2n(Cc2ccccc2)c1=O	97.33 ± 0.35
c1ccc([C@@H]2C[C@H]2NC2CCNCC2)cc1	98.48 ± 0.8
COc1cc(C(=O)N2CC[C@@H](O)[C@@H](N)C2)cc2nc(-c3cc4ccccc4n3CC3CC3)n(C)c12	88.8 ± 9.1
